The test system of test [1] is Human papillomavirus type 1a protein E7 (residues 44-93). Description: small molecules binding HPV E7 44-93 – biochemical, small-molecule microarray, residues 44-93, 635 nm fluorescence, primary screen (AID 1108).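 Further: E7 fragment applied at 1 µg/mL in TBST for 1 h at 4 C; score combines spot fluorescence with its signal to noise ratio.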 The note with it: fluorescence 635 nm, higher = more signal.
Test [2] in a line: hepatitis C replication reporter changes, two-sided – Huh7 cells, luciferase reporter, HCV replication inhibitor project, primary screen (AID 1109).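 Further: huh7 hepatoma cells harbouring a luciferase neomycin HCV replicon reporter; luciferase luminescence as measure of HCV replicon replication; test concentration not given here.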 The note with it: Huh7 HCV replicon luciferase reporter, 48 h; higher = more signal.
In test [3] the target is Left-right determination factor 2 (Homo sapiens) (UniProt O00292). Description: small molecules binding LEFTY2 protein – biochemical, small-molecule microarray, 635 nm fluorescence scan, primary screen (AID 1110). As to conditions: higher = more signal.
Test [4] has as its target Calmodulin-1 (Homo sapiens) (UniProt P0DP23). Description: small molecules binding calmodulin-1 with EGTA – biochemical, small-molecule microarray, Cy5-labelled CALM1, profiling panel (AID 1111).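 Further: labelled calmodulin applied in Tris saline Tween buffer holding calcium plus EGTA and DTT.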 The note with it: Cy5-CALM1 binding fluorescence, higher = more signal.
The target is the same in test [5]. Description: small molecules binding Ca-loaded calmodulin-1 – biochemical, small-molecule microarray, Cy5-labelled CALM1, plus calcium, artefact control for SMM control-protein annotation, profiling panel (AID 1112).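 Further: score merges spot fluorescence with signal to noise from triplicate slides.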 As to conditions: Cy5-CALM1 binding fluorescence, higher = more signal.
A short description of test [6]: probe aWnt5a binding to arrayed compounds – biochemical, biotinylated probe, 635/667 nm fluorescence, primary screen (AID 1113).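 Further: score merges 667 nm fluorescence intensity with signal-to-noise per printed feature.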 The note with it: small-molecule microarray, higher = more signal.
Test [7] can be described thus: probe aShh binding to arrayed compounds – biochemical, biotinylated probe, 635/667 nm fluorescence, primary screen (AID 1114).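 Further: probe is biotin-labelled aShh protein from a stem cell growth factor screen; measures binding of labelled protein to compounds printed on the slide; score merges feature fluorescence at 667 nm with signal-to-noise.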 The note with it: small-molecule microarray, higher = more signal.
Test [8] in a line: probe aNog binding to arrayed compounds – biochemical, biotinylated probe, 635/667 nm fluorescence, primary screen (AID 1115).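 Further: probe is biotinylated aNog protein used at 0.15 µg/mL for 1 h at 4 C; z-score combines 667 nm fluorescence of each spot with its signal to noise.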 As to conditions: small-molecule microarray, higher = more signal.
The target in test [9] is Torsin-1A-interacting protein 1 (Homo sapiens) (UniProt Q5JTV8). Description: compound microarray binding of lysate hLAP1 – cell lysate, small-molecule microarray, COS7 lysate, 635/667 nm fluorescence, primary screen (AID 1116). The note with it: 635 nm fluorescence, higher = more signal.
In test [10] the target is Alpha-bungarotoxin (Bungarus multicinctus) (UniProt P60615). Description: compounds binding labelled alpha-BTX control protein – biochemical, small-molecule microarray, Alexa647 label, 635/667 nm fluorescence, artefact control for SMM control protein annotation, profiling panel (AID 1117). As to conditions: alpha-BTX-A647 binding fluorescence, higher = more signal.
The target of the next test is Albumin (Bos taurus) (UniProt P02769). Description: compounds binding labelled BSA control protein – biochemical, small-molecule microarray, Alexa647 label, 635/667 nm fluorescence, artefact control for SMM control protein annotation, profiling panel (AID 1118).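 Further: score merges 667 nm emission intensity and signal-to-noise per printed compound spot.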 As to conditions: BSA-A647 binding, fluorescence 635 nm, higher = more signal.
Test [11] is described as follows: probe aXIP binding to arrayed compounds – biochemical, NeuroSMM set, 635/667 nm fluorescence, primary screen (AID 1119).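 Further: probe is the protein aXip251-270 applied at 1 µg/mL to compound-printed slides; binding of probe to printed compounds measured as 667 nm fluorescence plus signal to noise.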 The note with it: small-molecule microarray, higher = more signal, called active from +8 up or from −8 down.
Test [12] can be described thus: probe aNOTCH3 binding on compound microarray – biochemical, small-molecule microarray, 635/667 nm fluorescence, primary screen (AID 1120).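 Further: probe is a biotin-tagged antibody raised against NOTCH3 rather than NOTCH3 protein; score merges spot fluorescence near 667 nm with spot signal to noise.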 The note with it: higher = more signal.
A short description of test [13]: probe aNOTCH2 binding on compound microarray – biochemical, small-molecule microarray, 635/667 nm fluorescence, primary screen (AID 1121).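 Further: score merges feature fluorescence read at 667 nm with its signal to noise.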 As to conditions: higher = more signal.
The target of test [14] is Carbonic anhydrase 2 (Homo sapiens) (UniProt P00918). Description: compounds binding carbonic anhydrase 2 – biochemical, small-molecule microarray, Alexa647-labelled CAII, profiling panel (AID 1122). As to conditions: CAII-A647 binding fluorescence, higher = more signal.
Test [15] is described as follows: COS7 lysate on small-molecule microarray, probe aHis, 635 nm (AID 1123).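 Further: z-score combines 667nm fluorescence intensity with signal-to-noise per printed compound spot.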 As to conditions: COS7 cell lysate, fluorescence, higher = more signal.
Test [16] can be described thus: probe aLAP1 signal on lysate-treated microarray – cell lysate, small-molecule microarray, COS7 lysate, primary screen (AID 1124).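 Further: lysate comes from COS7 cells expressing LAP1 and is applied at 0.3 µg/mL; score merges spot fluorescence near 667 nm with signal-to-noise over triplicate slides.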 As to conditions: probe aLAP1, fluorescence, higher = more signal.
Another test has as its system Sam68 (KHDRBS1). Description: compounds binding KHDRBS1 protein – biochemical, small-molecule microarray, 635 nm fluorescence, primary screen (AID 1125).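 Further: score merges 667 nm channel intensity with signal to noise over triplicate slides.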 The note with it: higher = more signal.
For test [17], the system named is Chordin-like protein 2 (CHRDL2). Description: compounds binding chordin-like 2 – biochemical, small-molecule microarray, 635 nm fluorescence, primary screen (AID 1126).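 Further: printed compound slides probed with Chrdl2 protein at 4 µg/mL for 1 h at 4 C; score merges 667 nm emission intensity with signal to noise over three replicate slides.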 As to conditions: fluorescence 635 nm, higher = more signal.
Test [18] deals with Concanavalin-A (Canavalia ensiformis) (UniProt P02866). Description: compounds binding concanavalin A lectin – biochemical, small-molecule microarray, Alexa647 label, 635 nm, artefact control for SMM control protein annotation, primary screen (AID 1127).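 Further: z combines 667 nm emission intensity with signal-to-noise across three replicate slides.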 The note with it: ConA-A647 binding fluorescence, higher = more signal.

Activity calls are given as the source filed them.

Alpha-bungarotoxin (Bungarus multicinctus), sequence (P60615 whole entry, looked up): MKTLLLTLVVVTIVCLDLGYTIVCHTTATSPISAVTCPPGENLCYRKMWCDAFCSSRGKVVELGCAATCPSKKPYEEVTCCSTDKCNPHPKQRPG
Left-right determination factor 2 (Homo sapiens), sequence (O00292 whole entry, looked up): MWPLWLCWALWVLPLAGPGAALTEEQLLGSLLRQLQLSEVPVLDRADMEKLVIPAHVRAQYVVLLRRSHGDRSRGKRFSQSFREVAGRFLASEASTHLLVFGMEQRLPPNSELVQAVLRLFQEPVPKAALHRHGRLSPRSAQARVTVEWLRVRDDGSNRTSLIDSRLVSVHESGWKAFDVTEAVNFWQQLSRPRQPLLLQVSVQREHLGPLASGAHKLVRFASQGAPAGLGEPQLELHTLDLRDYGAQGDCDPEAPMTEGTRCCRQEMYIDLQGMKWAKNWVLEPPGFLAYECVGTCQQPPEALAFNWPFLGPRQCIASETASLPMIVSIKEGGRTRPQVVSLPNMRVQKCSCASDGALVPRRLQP
Torsin-1A-interacting protein 1 (Homo sapiens), sequence (Q5JTV8 whole entry, looked up): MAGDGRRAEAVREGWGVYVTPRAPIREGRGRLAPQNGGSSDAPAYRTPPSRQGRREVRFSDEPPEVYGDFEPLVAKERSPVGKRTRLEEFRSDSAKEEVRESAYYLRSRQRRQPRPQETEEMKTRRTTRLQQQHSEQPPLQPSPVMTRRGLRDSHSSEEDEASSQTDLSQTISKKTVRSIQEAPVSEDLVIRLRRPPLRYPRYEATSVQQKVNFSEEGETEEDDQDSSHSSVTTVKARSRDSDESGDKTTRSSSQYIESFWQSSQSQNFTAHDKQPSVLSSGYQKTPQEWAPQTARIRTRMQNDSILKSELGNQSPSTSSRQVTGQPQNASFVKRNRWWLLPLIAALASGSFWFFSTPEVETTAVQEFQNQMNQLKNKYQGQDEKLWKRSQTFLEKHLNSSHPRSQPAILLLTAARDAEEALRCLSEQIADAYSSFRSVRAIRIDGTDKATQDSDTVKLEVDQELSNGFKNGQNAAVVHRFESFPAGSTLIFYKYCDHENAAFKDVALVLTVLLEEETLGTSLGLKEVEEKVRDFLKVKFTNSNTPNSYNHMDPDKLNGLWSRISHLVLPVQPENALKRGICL
Albumin (Bos taurus), sequence (P02769 whole entry, looked up): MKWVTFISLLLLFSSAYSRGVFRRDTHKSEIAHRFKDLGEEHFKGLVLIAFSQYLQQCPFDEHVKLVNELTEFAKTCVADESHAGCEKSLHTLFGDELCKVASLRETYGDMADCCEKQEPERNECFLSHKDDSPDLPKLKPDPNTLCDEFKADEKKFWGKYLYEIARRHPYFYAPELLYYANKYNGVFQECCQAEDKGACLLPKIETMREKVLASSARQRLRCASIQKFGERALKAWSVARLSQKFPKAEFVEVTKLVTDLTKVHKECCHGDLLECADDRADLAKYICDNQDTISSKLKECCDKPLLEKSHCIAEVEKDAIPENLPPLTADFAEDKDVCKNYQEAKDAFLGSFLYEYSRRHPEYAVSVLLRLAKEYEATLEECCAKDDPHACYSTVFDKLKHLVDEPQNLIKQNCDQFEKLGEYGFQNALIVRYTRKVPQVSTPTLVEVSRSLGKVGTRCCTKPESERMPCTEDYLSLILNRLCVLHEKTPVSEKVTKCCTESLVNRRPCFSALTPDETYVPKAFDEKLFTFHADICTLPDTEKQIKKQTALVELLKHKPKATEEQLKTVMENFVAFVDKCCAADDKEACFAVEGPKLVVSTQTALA
Concanavalin-A (Canavalia ensiformis), sequence (P02866 whole entry, looked up): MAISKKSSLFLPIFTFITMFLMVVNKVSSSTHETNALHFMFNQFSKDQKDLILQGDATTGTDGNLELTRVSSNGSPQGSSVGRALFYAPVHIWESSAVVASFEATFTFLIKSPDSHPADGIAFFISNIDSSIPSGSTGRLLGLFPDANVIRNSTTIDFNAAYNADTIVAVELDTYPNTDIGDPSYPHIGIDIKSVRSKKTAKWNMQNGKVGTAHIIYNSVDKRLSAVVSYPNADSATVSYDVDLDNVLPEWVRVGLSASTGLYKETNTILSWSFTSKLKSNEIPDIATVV

`CS(=O)(=O)CCOC(=O)C1=CC(CCCO)=CC(c2ccc(CN3CCCC3)cc2)N(Cc2cccc(OC(F)(F)F)c2)C=C1C(=O)OCCS(C)(=O)=O` (stereo not given): the composite z-score was 1.22 in test [1]; 0.558 in [3]; 0.784 in test [4]; 0.217 in test [5]; 0.133 in test [6]; 0.0434 in test [7]. For the same compound, the composite z-score was -0.149 in test [8]; 1.17 in test [9]; 0.822 in [10]; 0.0883 in the test with Albumin (Bos taurus); 0.111 in test [12]; -0.0254 in [13]. The composite z-score was found to be 0.454 in [14]; 1.16 in [15]; 0.0212 in test [16]; 1.26 with Sam68 (KHDRBS1); 0.379 in [17]; 0.644 in [18]. The same compound came in with a z-score in test [2] of -2.99. For the same compound, the composite Z-score in test [11] was 0.25 (inactive).
For the compound `CCCC[C@H]1C[C@@H]1[C@@H]1N(P(=O)(c2ccccc2)c2ccccc2)C[C@@](O)(c2ccccc2)CC12CC2`, the composite z-score in test [1] is 0.713; in [3], -1.06; in test [4], 1.96; in test [5], 1.03; in test [6], 0.145; in test [7] it was 0.149. In addition, the composite z-score is -0.753 in test [8]; 0.727 in test [9]; 0.217 in test [10]; 0.951 in the test with Albumin (Bos taurus); 0.169 in test [12]; 0.0525 in [13]. For the same compound, the composite z-score in test [14] is 0.374; in [15], 2.28; in [16], 0.473; in the test with Sam68 (KHDRBS1) it was 0.944; in test [17], -1.95; in test [18], 0.499. This compound displayed a z-score in test [2] of -2.71. The composite Z-score in test [11] was 0.863 (inactive).
For the compound `CN(C)CCCCCCNC(=O)[C@@H]1C[C@@H]2C(=O)N3CCC[C@H]3C(=O)N2[C@@H]1c1ccc(O)cc1`, the composite z-score is 1.42 in [1]; 1.5 in test [3]; -1.95 in [4]; -1.42 in [5]; -0.062 in test [6]; 0.42 in test [7]. Besides, the composite z-score in test [8] was -0.364; in test [9] it was 2.23; in test [10], 2.36; in the test with Albumin (Bos taurus), -0.645; in [12] it was 0.488; in test [13] it was 0.119. Moreover, the composite z-score in test [14] was 0.738; in test [15] it was 2.77; in [16], 1.47; with Sam68 (KHDRBS1), 1.31; in test [17], 1.43; in test [18], 1.16. Besides, in test [2], the z-score was determined as 1.49. For the same compound, in test [11], the composite Z-score was 2.74 (inactive).
As for `COc1ccc(C(O)C2C=CC3C(=O)N(C)C(=O)C3N2N(c2ccccc2)c2ccccc2)c2ccccc12` (stereo not given), the composite z-score in test [1] was -0.452; in test [3], 0.0468; in test [4] it was -0.078; in test [5], -0.511; in [6] it was 0.0328; in [7], -0.0011. Also, the composite z-score in [8] was 0.0984; in test [9], 1.68; in [10], 0.429; with Albumin (Bos taurus), -0.111; in test [12], 0.237; in test [13], -0.0017. In addition, the composite z-score in test [14] was 0.677; in [15], -0.198; in [16], 0.976; with Sam68 (KHDRBS1), -0.481; in test [17], 0.776; in test [18] it was 0.369. In [2], this compound returned a z-score of 0.352. In test [11], the composite Z-score is 1.39 (inactive).
For the compound `COc1ccc([C@H]2C[C@H]3C(I)=C[C@@H]2C(=O)[C@]32CO2)cc1`, the composite z-score was -1.2 in test [1]; 0.178 in test [3]; -0.978 in [4]; -1.53 in test [5]; -0.222 in [6]; -0.407 in [7]. Further, the composite z-score is -0.1 in [8]; 0.498 in test [9]; 0.957 in test [10]; -0.63 in the test with Albumin (Bos taurus); 0.0242 in [12]; -0.156 in test [13]. Besides, the composite z-score was -0.267 in test [14]; -0.442 in [15]; -0.154 in test [16]; -0.889 with Sam68 (KHDRBS1); 0.189 in test [17]; -0.0546 in test [18]. In [2], this compound showed a z-score of -3.32. For the same compound, the composite Z-score in [11] was -0.617 (inactive).
For `CC(=CC1CCCCC1)[C@@H](NC(=O)c1cccnc1)c1ccc(-c2ccccc2)cc1`, the composite z-score in [1] is 0.0493; in test [3], -0.405; in test [4], 0.139; in test [5], 0.735; in test [6] it was -0.13; in [7] it was -0.0403. Further, the composite z-score in test [8] is 0.747; in [9], -0.217; in test [10], -0.124; in the test with Albumin (Bos taurus) it was 0.513; in test [12], -0.118; in [13], -0.0665. For the same compound, the composite z-score was 0.0804 in test [14]; 1.24 in test [15]; -0.264 in test [16]; -0.649 in the test with Sam68 (KHDRBS1); -0.531 in test [17]; 0.132 in [18]. In addition, in test [2], the z-score was -2.14. Further, the composite Z-score in test [11] is -0.8 (inactive).

Source of the values: PubChem BioAssay.
